# Laboratory results published in PubChem BioAssay (EPA / NIEHS).
# Records with an inconclusive call do not appear. Activity calls are given as the source filed them. The calls were made as follows, unless noted: active = hit-call score of the fitted dose curve at least 0.9, where 1 is the maximum; inconclusive = response in the unintended direction; inactive = score below 0.9.
# Columns and labels:
# [1] = target: Estrogen receptor (Homo sapiens) (UniProt P03372); assay: OT_ERa_GFPERaERE_0480: Odyssey Thera (OT) 8-hour HeLa Transcription Induction Assay for Estrogen Receptor (AID 2283381; active = hit-call score of the fitted dose curve at least 0.9, where 1 is the maximum; inactive = score below 0.9)
# In short: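 GFP-ERE reporter, HeLa, 8 h exposure. Readout: fluorescence microscopy, high-content image analysis. Fit direction positive vs DMSO negative control.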
# [2] = target: Retinoic acid receptor RXR-alpha (Homo sapiens) (UniProt P19793); assay: OT_NURR1_NURR1RXRa_0480: Odyssey Thera (OT) 8-hour HEK293T Protein Complementation Assay for Nurr1/retinoid X receptor (RXR) (AID 2283385)
# In short: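 Read-out: fluorescence from protein-fragment complementation between Nurr1 and RXRα in human HEK293T cells, 8 h after dosing. DMSO served as negative control; increased signal counted as activity.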
# [3] = target: Retinoic acid receptor RXR-alpha (Homo sapiens) (UniProt P19793); assay: OT_NURR1_NURR1RXRa_1440: Odyssey Thera (OT) 24-hour HEK293T Protein Complementation Assay for Nurr1/retinoid X receptor (RXR) (AID 2283386)
# In short: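 Fluorescence PCA read-out; HEK293T; 24 h post-dose; bait/prey fused to reporter fragments; gain-of-signal fit vs DMSO negative control.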
# [4] = target: Peroxisome proliferator-activated receptor gamma (Homo sapiens) (UniProt P37231); assay: OT_PPARg_PPARgSRC1_0480: Odyssey Thera (OT) 8-hour Protein-Complementation Assay for Peroxisome Proliferator-activated Receptor Gamma / SRC-1 Co-activator (AID 2283387);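 also: nuclear to cytoplasmic split Venus YFP fluorescence ratio reporting PPARg SRC-1 interaction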
# In short: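 HEK293T transiently transfected with PPARg and SRC-1 fused to Venus YFP fragments, compounds 8 h at 37C. Fixed, Draq5-stained cells imaged; nuclear/cytoplasmic 488 nm fluorescence ratio over at least 350 cells per image; gain fitted versus DMSO.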
# [5] = target: Peroxisome proliferator-activated receptor gamma (Homo sapiens) (UniProt P37231); assay: OT_PPARg_PPARgSRC1_1440: Odyssey Thera (OT) 24-hour Protein-Complementation Assay for Peroxisome Proliferator-activated Receptor Gamma/ SRC-1 Co-activator (AID 2283388)
# In short: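 Protein-fragment complementation between PPARg and coactivator SRC-1 was measured by fluorescence imaging in transiently transfected HEK293T cells after 24 h treatment. Signal was quantified as N/C ratio in the 488 nm channel, with DMSO as negative control.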
# [6] = target: Estrogen receptor (Homo sapiens) (UniProt P03372); assay: OT_ERa_GFPERaERE_0120: Odyssey Thera (OT) 2-hour HeLa Transcription Induction Assay for Estrogen Receptor (AID 2283382)
# In short: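 Fluorescence microscopy read-out: inducible fluorescent protein reporter in HeLa cells, imaged 2 h post-dose. Signal increase over DMSO negative control fitted as single primary endpoint via high content image analysis.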
# [7] = target: Bile acid receptor (Homo sapiens) (UniProt Q96RI1); assay: OT_FXR_FXRSRC1_0480: Odyssey Thera (OT) 8-hour HEK293T Protein-Complementation Assay for Farnesoid X receptor/SRC-1 Co-activator (AID 2283383)
# In short: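 Fluorescence intensity read-out, 8 h post-dose, HEK293T protein-fragment complementation; FXR bait and SRC-1 prey each linked to reporter fragments. Activity scored as signal increase over DMSO negative control.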
# [8] = target: Bile acid receptor (Homo sapiens) (UniProt Q96RI1); assay: OT_FXR_FXRSRC1_1440: Odyssey Thera (OT) 24-hour HEK293T Protein-Complementation Assay for Farnesoid X receptor/SRC-1 Co-activator (AID 2283384)
# In short: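 Fluorescence readout, 24 h post-dose, HEK293T; FXR and SRC-1 fused to complementary reporter fragments, association reconstitutes signal. Positive-direction fit vs DMSO baseline.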
# [9] = target: Estrogen receptor beta (Homo sapiens) (UniProt Q92731); assay: OT_ER_ERbERb_1440: Odyssey Thera (OT) 24-hour HEK293T Protein-Complementation Assay for Estrogen Receptor-beta/-beta Homodimer (AID 2283380);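 also: scored as signal increase over DMSO baseline for both agonists and antagonists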
# In short: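 HEK293T cells stably expressing ER beta LBD (aa 310-547) homodimer fragment-complementation reporter, dosed 24 h. Cells formaldehyde-fixed, Draq5-stained; gain in nuclear (agonist) or nuclear plus cytoplasmic (antagonist) fluorescence versus DMSO read by laser scanning cytometry.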
# [10] = CEETOX_H295R_11DCORT: CeeTox H295R High-throughput Steroidogenesis Assay for 11-Deoxycortisol (11DCORT) (AID 2283432; active = hit-call score of the fitted dose curve at least 0.9, where 1 is the maximum; inactive = score below 0.9;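 as to AC50: human adrenal H295R cells prestimulated with 10 µM forskolin for 48 h; 11-deoxycortisol secreted into the medium measured by LC-MS/MS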); settings: actives raise or lower the signal
# In short: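 H295R cells prestimulated 48 h with 10 uM forskolin, then exposed 48 h to chemical in 0.1% DMSO. 11-Deoxycortisol in medium quantified by HPLC-MS/MS after MTBE extraction; bidirectional fit versus DMSO. MTT viability read in same wells.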
# Peroxisome proliferator-activated receptor gamma (Homo sapiens), sequence (P37231 whole entry, looked up, the tested form may be a part): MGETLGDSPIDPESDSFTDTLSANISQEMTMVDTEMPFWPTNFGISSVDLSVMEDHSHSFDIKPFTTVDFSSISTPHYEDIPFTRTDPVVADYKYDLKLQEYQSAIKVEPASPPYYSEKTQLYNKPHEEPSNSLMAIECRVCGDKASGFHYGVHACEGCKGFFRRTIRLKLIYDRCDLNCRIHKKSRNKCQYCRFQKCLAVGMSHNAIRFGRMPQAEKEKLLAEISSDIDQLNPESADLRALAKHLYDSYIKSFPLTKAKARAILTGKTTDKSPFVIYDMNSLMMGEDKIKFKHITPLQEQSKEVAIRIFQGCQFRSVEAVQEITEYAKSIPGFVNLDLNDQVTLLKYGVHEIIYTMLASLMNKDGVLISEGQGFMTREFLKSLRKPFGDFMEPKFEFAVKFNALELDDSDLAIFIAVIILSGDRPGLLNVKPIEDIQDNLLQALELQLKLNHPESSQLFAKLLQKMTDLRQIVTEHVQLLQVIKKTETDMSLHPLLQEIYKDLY
# Estrogen receptor (Homo sapiens), sequence (P03372 whole entry, looked up): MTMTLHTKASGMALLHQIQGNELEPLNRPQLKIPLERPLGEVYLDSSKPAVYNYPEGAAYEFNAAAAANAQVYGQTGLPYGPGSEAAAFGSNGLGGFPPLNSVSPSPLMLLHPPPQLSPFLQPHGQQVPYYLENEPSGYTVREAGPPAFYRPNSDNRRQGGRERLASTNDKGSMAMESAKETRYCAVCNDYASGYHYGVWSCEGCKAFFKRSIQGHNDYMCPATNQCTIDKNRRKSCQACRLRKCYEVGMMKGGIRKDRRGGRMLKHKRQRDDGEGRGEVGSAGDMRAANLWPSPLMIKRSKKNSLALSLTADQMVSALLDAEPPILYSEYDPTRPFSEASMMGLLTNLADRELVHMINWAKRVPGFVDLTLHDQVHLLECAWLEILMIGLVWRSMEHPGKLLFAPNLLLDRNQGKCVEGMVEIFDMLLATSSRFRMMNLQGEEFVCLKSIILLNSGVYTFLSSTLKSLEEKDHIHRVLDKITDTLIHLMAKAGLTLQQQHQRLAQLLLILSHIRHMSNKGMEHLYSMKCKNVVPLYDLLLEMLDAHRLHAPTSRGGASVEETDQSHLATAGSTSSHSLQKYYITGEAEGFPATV
# Bile acid receptor (Homo sapiens), sequence (Q96RI1 whole entry, looked up, the tested form may be a part): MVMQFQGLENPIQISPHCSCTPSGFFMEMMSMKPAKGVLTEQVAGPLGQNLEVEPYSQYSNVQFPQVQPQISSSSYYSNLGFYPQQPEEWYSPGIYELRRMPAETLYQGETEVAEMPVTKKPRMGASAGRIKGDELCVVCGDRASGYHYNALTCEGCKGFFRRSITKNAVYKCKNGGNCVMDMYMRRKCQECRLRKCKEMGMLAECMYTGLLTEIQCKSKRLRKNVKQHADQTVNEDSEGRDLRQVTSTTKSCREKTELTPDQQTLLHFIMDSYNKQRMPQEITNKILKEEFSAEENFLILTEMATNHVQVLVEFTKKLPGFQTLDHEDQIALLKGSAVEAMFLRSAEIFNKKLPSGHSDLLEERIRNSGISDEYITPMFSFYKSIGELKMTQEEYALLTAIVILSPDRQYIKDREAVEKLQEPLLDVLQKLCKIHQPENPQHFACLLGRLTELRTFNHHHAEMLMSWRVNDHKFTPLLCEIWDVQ
# Retinoic acid receptor RXR-alpha (Homo sapiens), sequence (P19793 whole entry, looked up, the tested form may be a part): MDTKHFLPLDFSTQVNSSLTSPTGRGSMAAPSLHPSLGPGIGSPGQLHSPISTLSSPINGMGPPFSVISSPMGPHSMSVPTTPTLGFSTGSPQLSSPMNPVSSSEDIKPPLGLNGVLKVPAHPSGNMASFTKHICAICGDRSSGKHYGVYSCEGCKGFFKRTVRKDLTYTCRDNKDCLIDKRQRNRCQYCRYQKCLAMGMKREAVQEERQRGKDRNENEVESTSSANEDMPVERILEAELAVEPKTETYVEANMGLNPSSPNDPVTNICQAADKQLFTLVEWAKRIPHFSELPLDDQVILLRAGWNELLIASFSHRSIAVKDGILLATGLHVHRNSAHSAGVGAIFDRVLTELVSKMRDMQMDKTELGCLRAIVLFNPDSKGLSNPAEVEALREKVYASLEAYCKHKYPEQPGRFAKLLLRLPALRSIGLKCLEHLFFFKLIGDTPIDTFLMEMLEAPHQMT
# Estrogen receptor beta (Homo sapiens), sequence (Q92731 whole entry, looked up, the tested form may be a part): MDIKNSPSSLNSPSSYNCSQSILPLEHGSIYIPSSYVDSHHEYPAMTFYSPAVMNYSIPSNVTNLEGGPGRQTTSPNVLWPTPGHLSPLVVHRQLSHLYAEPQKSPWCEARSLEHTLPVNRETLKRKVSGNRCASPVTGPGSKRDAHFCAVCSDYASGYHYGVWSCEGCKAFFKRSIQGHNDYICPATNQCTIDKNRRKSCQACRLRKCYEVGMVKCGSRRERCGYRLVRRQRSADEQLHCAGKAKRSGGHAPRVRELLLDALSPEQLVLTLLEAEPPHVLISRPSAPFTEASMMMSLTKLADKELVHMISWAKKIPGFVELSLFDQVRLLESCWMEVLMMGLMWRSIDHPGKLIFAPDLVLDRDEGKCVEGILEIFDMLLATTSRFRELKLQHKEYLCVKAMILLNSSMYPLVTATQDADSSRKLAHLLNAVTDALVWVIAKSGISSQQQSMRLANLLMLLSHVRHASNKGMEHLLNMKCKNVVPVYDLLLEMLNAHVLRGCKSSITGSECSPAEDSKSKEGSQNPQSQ
smiles,measurement,setting,value
COc1ccc(OC)cc1,outcome,[1],inactive
same,outcome,[2],inactive
same,outcome,[3],inactive
same,outcome,[4],inactive
same,outcome,[5],inactive
CCC(C)(C)C1CCC(OC)CC1 (stereo not drawn),outcome,[1],inactive
same,outcome,[6],inactive
same,outcome,[7],inactive
same,outcome,[8],inactive
same,outcome,[2],inactive
same,outcome,[3],inactive
same,outcome,[4],inactive
same,outcome,[5],inactive
NCCN1CCNCC1,outcome,[9],inactive
same,outcome,[3],inactive
same,outcome,[5],inactive
CCC(C)(C)C1CCC(=O)CC1,outcome,[1],inactive
same,outcome,[6],inactive
same,outcome,[2],inactive
same,outcome,[3],inactive
same,outcome,[4],inactive
NC(N)=S,outcome,[1],inactive
same,outcome,[6],inactive
same,outcome,[2],inactive
same,outcome,[3],inactive
same,outcome,[4],inactive
same,outcome,[5],inactive
CCCC1CCC(=O)CC1,outcome,[1],inactive
same,outcome,[6],inactive
same,outcome,[2],inactive
same,outcome,[3],inactive
same,outcome,[4],inactive
same,outcome,[5],inactive
COC(=O)c1cccc(C(=O)OC)c1,outcome,[1],inactive
same,outcome,[3],inactive
same,outcome,[4],inactive
same,outcome,[5],inactive
CCCCCCCCCCOC(=O)c1ccccc1C(=O)OCCCCCCCC,outcome,[1],inactive
same,outcome,[3],inactive
same,outcome,[4],inactive
[O-]/[N+](=N\O)c1ccccc1,outcome,[1],inactive
same,outcome,[6],inactive
same,outcome,[4],inactive
c1coc(CNc2ncnc3nc[nH]c23)c1,outcome,[1],inactive
same,outcome,[6],inactive
same,outcome,[4],inactive
same,outcome,[5],inactive
same,outcome,[10],inactive
CN1CCc2cccc3c2[C@H]1Cc1ccc(O)c(O)c1-3,outcome,[1],inactive
same,outcome,[6],inactive
same,outcome,[4],inactive
same,outcome,[5],inactive
CN(C)C(=O)Nc1ccccc1,outcome,[1],inactive
same,outcome,[6],inactive
same,outcome,[3],inactive
same,outcome,[4],inactive
CC1=CCC(C(C)C)=CC1,outcome,[1],inactive
same,outcome,[2],inactive
same,outcome,[3],inactive
NC(=O)c1cccnc1,outcome,[1],inactive
same,outcome,[6],inactive
same,outcome,[7],inactive
same,outcome,[8],inactive
same,outcome,[2],inactive
same,AC50,[3],82.4 µM (active)
same,outcome,[4],inactive
same,outcome,[5],inactive
CCCCCCCCCCCCOCCOS(=O)(=O)O,AC50,[1],10 µM (active)
same,AC50,[6],11 µM (active)
same,outcome,[2],inactive
same,outcome,[4],inactive
same,outcome,[5],inactive
CC1=CCC(=C(C)C)CC1,outcome,[1],inactive
same,outcome,[2],inactive
same,AC50,[3],77.4 µM (active)
CC(C)(C)c1cccc(O)c1,outcome,[1],inactive
same,outcome,[2],inactive
same,outcome,[3],inactive
same,outcome,[4],inactive
same,outcome,[5],inactive
same,outcome,[10],inactive
CCCCCCOc1ccc(O)cc1,AC50,[1],88.9 µM (active)
same,AC50,[6],69.5 µM (active)
same,outcome,[2],inactive
same,outcome,[3],inactive
same,outcome,[4],inactive
same,outcome,[5],inactive
O=C(O)c1ccccc1O,outcome,[1],inactive
same,outcome,[2],inactive
same,outcome,[3],inactive
same,outcome,[4],inactive
same,outcome,[5],inactive
CCC(C)(CCCC(C)C)OC(C)=O (stereo not drawn),outcome,[6],inactive
same,outcome,[7],inactive
same,outcome,[8],inactive
same,outcome,[2],inactive
same,outcome,[4],inactive
same,outcome,[5],inactive
CCCCCCCCCCO[C@@H]1O[C@H](CO)[C@@H](O)[C@H](O)[C@H]1O,outcome,[1],inactive
same,outcome,[2],inactive
same,outcome,[3],inactive
CCCCCCCCOC(C)=O,outcome,[1],inactive
same,outcome,[6],inactive
same,outcome,[2],inactive
same,outcome,[3],inactive
same,outcome,[4],inactive
CC(=O)Nc1cc(S(=O)(=O)O)cc2cc(S(=O)(=O)O)c(N=Nc3ccccc3)c(O)c12,outcome,[1],inactive
same,outcome,[6],inactive
same,AC50,[2],22.9 µM (active)
same,outcome,[3],inactive
same,outcome,[4],inactive
CCCCOCCOCCO,outcome,[1],inactive
same,outcome,[6],inactive
same,outcome,[3],inactive
same,outcome,[4],inactive
CC(C)N(c1ccccc1)C(C)C,outcome,[1],inactive
same,outcome,[6],inactive
same,outcome,[3],inactive
same,outcome,[4],inactive
same,outcome,[5],inactive
C1=COCCC1,outcome,[1],inactive
same,outcome,[6],inactive
same,outcome,[7],inactive
same,outcome,[2],inactive
same,outcome,[4],inactive
OC[C@H]1O[C@@H](O[C@H]2[C@H](O)[C@@H](O)[C@H](O)O[C@@H]2CO)[C@H](O)[C@@H](O)[C@H]1O,outcome,[1],inactive
same,outcome,[6],inactive
same,outcome,[7],inactive
same,outcome,[8],inactive
same,outcome,[4],inactive
same,outcome,[5],inactive
CC(=O)OC/C=C(C)/C=C/C=C(C)/C=C/C1=C(C)CCCC1(C)C,outcome,[1],inactive
same,outcome,[6],inactive
same,AC50,[2],27.5 µM (active)
same,outcome,[3],inactive
same,outcome,[4],inactive
same,outcome,[5],inactive
CC(=O)C1=C(C)[C@@H]2C[C@@]3(C1)[C@H](C)CC[C@H]3C2(C)C,outcome,[1],inactive
same,outcome,[6],inactive
same,AC50,[7],37.2 µM (active)
same,outcome,[8],inactive
same,AC50,[2],72.4 µM (active)
same,AC50,[3],90 µM (active)
same,outcome,[4],inactive
same,outcome,[5],inactive
CCCCCC1CCC(=O)O1 (stereo not drawn),outcome,[1],inactive
same,outcome,[6],inactive
same,outcome,[7],inactive
same,outcome,[2],inactive
same,outcome,[3],inactive
same,outcome,[4],inactive
CC(=O)OC(C)(C)C,outcome,[1],inactive
same,outcome,[6],inactive
same,outcome,[2],inactive
same,outcome,[5],inactive
CCCCCC(=O)O[C@]1(C(C)=O)CC[C@H]2[C@@H]3CCC4=CC(=O)CC[C@]4(C)[C@H]3CC[C@@]21C,outcome,[6],inactive
same,AC50,[7],5.16 µM (active)
same,AC50,[8],11.6 µM (active)
same,AC50,[2],11.9 µM (active)
same,AC50,[3],26.3 µM (active)
same,outcome,[4],inactive
same,outcome,[5],inactive
same,AC50,[10],13.3 µM (active)
Cc1cccc(O)c1,outcome,[1],inactive
same,outcome,[2],inactive
same,outcome,[4],inactive
C=C(C)C(N)=O,outcome,[1],inactive
same,outcome,[6],inactive
same,outcome,[2],inactive
same,outcome,[3],inactive
same,outcome,[4],inactive
same,outcome,[5],inactive
CC(C)(C)C1CCC(O)CC1 (stereo not drawn),outcome,[1],inactive
same,outcome,[6],inactive
same,outcome,[3],inactive
CC(=O)OC(C)(C)C1CC=C(C)CC1 (stereo not drawn),outcome,[1],inactive
same,outcome,[6],inactive
same,outcome,[4],inactive
same,outcome,[5],inactive
COc1ccccc1O,outcome,[7],inactive
same,outcome,[2],inactive
same,outcome,[3],inactive
same,outcome,[4],inactive
